Reference: PubChem BioAssay (Tox21)
Records with an inconclusive call do not appear. Active and inactive are the calls of the source. Unless noted, calls come from the whole dose curve; as a rule, active = well fitted curve in the direction sought with a large enough effect in the repeat runs; inconclusive = weak or mixed curves; inactive = no such curve, though single readings can be large; an effect the other way counts as inactive or inconclusive.

Assays:
[1] = target: Aryl hydrocarbon receptor (Homo sapiens) (UniProt P35869); assay: qHTS assay to identify small molecule that activate the aryl hydrocarbon receptor (AhR) signaling pathway (AID 743085); note: nearly all actives have a fitted effect of over 15% in size; note: potency is the fitted concentration of half-maximal effect;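 for activation: HG2L7.5c1 human HepG2 liver cells with stably integrated DRE-driven firefly reporter; series mostly up to about 70 µM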
Procedure, shortened: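 Measured in HG2L7.5c1 cells: CellTiter-Fluor signal (30 min incubation, 37C) for viability, then luciferase luminescence (30 min, room temperature). Compound contact time was 24 h at 37C, following a 5 h pre-incubation.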

[2] = qHTS assay to identify small molecule that activate the aryl hydrocarbon receptor (AhR) signaling pathway - cell viability counter screen (AID 743086);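 note: HepG2 liver cells carrying the AhR DRE luciferase reporter; series mostly up to about 70 µM; nearly all actives have a fitted effect of over 45% in size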
Procedure, shortened: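 HepG2-AhR-luc (HG2L7.5c1) cells, 4000/well, were preincubated 5 h at 37C, exposed to compound in qHTS format for 24 hr at 37C, then given CellTiter-Fluor for 30 min; viability was read as fluorescence in the reporter wells.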

[3] = target: Peroxisome proliferator-activated receptor gamma (Homo sapiens) (UniProt P37231); assay: qHTS assay to identify small molecule agonists of the peroxisome proliferator-activated receptor gamma (PPARg) signaling pathway (AID 743094; active = well fitted activation curve with a large enough effect in the signal ratio in the repeat runs, not every such curve was filed as active; the % refers to the signal ratio)
Procedure, shortened: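 Cell-based bla reporter, HEK293H background, PPARg-driven UAS. Pre-incubation 5 h, 37C, 5% CO2. Compound 17 h, 37C. Substrate 1 h RT; fluorescence.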

[4] = target: Peroxisome proliferator-activated receptor gamma (Homo sapiens) (UniProt P37231); assay: qHTS assay to identify small molecule antagonists of the peroxisome proliferator-activated receptor gamma (PPARg) signaling pathway (AID 743191; calls by dose curve; note: series mostly up to about 63 µM; nearly all actives have a fitted effect of over 30% in size)
Procedure, shortened: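 GeneBLAzer PPARg UAS-bla HEK293H cells carrying a UAS-driven beta-lactamase reporter were plated at 3000 cells/well, preincubated 5 h at 37C, then given compound for 17 h at 37C; LiveBLAzer B/G FRET substrate was read after 1 h at room temperature.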

[5] = qHTS assay to identify small molecule antagonists of the peroxisome proliferator-activated receptor gamma (PPARg) signaling pathway - cell viability counter screen (AID 743194); conditions: Potency: co-treated with 50 nM rosiglitazone; note: nearly all actives have a fitted effect of over 55% in size
Procedure, shortened: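 PPARg-UAS-bla HEK293H cells were plated, rested 5 h at 37 C, then treated with compounds plus rosiglitazone (50 nM final) for 17 h at 37 C; viability was then read by CellTiter-Glo luminescence after 30 min at room temperature.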

[6] = qHTS assay for small molecule agonists of the antioxidant response element (ARE) signaling pathway - cell viability counter screen (AID 743203; calls by dose curve; note: nearly all actives have a fitted effect of over 55% in size)
Procedure, shortened: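 Measured in the same wells as the beta-lactamase ARE reporter, this read-out is CellTiter-Glo luminescence from HepG2 ARE-bla cells given compounds for 16 hrs.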

[7] = qHTS assay for small molecule activators of the heat shock response signaling pathway - cell viability counter screen (AID 743209); note: nearly all actives have a fitted effect of over 50% in size
Procedure, shortened: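 Same-well multiplex: after 2.5 h room-temperature incubation with LiveBLAzer B/G substrate and fluorescence reading, CellTiter-Glo reagent was added to HSE-bla HeLa cells that had received compound for 5 h at 37 C; luminescence read after 30 min.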

[8] = qHTS assay for small molecule activators of the heat shock response signaling pathway (AID 743210; active = well fitted activation curve with a large enough effect in the signal ratio in the repeat runs, with a control signal flat, not every such curve was filed as active; the % refers to the signal ratio;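 note: HeLa cells with beta-lactamase reporter driven by heat shock elements; series mostly up to about 63 µM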)
Procedure, shortened: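 Activation of heat shock element-controlled beta-lactamase expression is measured in HeLa cells by LiveBLAzer FRET fluorescence, with compound exposure lasting 5 h at 37 C and substrate loading 2.5 h at room temperature.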

[9] = qHTS assay to identify small molecule agonists of the peroxisome proliferator-activated receptor delta (PPARd) signaling pathway - cell viability counter screen (AID 743211); note: nearly all actives have a fitted effect of over 55% in size
Procedure, shortened: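 Following 5 h plating at 37 C and 5% CO2, PPARd UAS-bla HEK293H cells took up test compounds for 17 h. Viability was quantified by luminescence 30 min after CellTiter-Glo addition at room temperature.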

[10] = qHTS assay to identify small molecule antagonists of the peroxisome proliferator-activated receptor delta (PPARd) signaling pathway - cell viability counter screen (AID 743213); note: nearly all actives have a fitted effect of over 50% in size
Procedure, shortened: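 PPARd-bla HEK293H cells (3000/well) got compound plus 300 nM L165041 agonist for 17 h at 37 C. Viability in the same wells came from CellTiter-Glo luminescence after 30 min at room temperature.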

[11] = target: Peroxisome proliferator-activated receptor delta (Homo sapiens) (UniProt Q03181); assay: qHTS assay to identify small molecule antagonists of the peroxisome proliferator-activated receptor delta (PPARd) signaling pathway (AID 743215; active = well fitted inhibition curve with a large enough effect in the signal ratio in the repeat runs, not every such curve was filed as active; the % refers to the signal ratio;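 note: cells stimulated with agonist L165041 at 300 nM final during compound exposure; series mostly up to about 62 µM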)
Procedure, shortened: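 Fluorescence from cleaved LiveBLAzer B/G FRET substrate (2 h, room temperature) reports PPARd-driven beta-lactamase in HEK293H UAS-bla cells. Cells had been treated 17 h at 37 C with compound plus 300 nM final L165041.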

[12] = qHTS assay to identify small molecule agonists of the farnesoid-X-receptor (FXR) signaling pathway - cell viability counter screen (AID 743218); note: nearly all actives have a fitted effect of over 45% in size
Procedure, shortened: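 Readout: CellTiter-Glo luminescence, 30 min RT, multiplexed after the FXR-bla FRET reading. HEK 293T FXR-UAS-bla cells received compound 5 h post-plating and were incubated 16 h at 37 C.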

[13] = qHTS assay to identify small molecule antagonists of the farnesoid-X-receptor (FXR) signaling pathway - cell viability counter screen (AID 743221; active = well fitted cell-killing curve with a large enough effect in the repeat runs, not every such curve was filed as active; note: nearly all actives have a fitted effect of over 50% in size)
Procedure, shortened: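 Compound effects on cell number were measured as CellTiter-Glo luminescence in HEK 293T cells expressing FXR-UAS-bla, after 16 h at 37 C with 50 uM CDCA (final).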

[14] = target: Vitamin D3 receptor (Homo sapiens) (UniProt P11473); assay: qHTS assay to identify small molecule antagonists of the vitamin D receptor (VDR) signaling pathway (AID 743223; active = well fitted inhibition curve with a large enough effect in the signal ratio in the repeat runs, not every such curve was filed as active; the % refers to the signal ratio)
Procedure, shortened: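 Beta-lactamase activity in VDR-bla cells is measured by FRET substrate fluorescence (2 h, room temperature) after cells spend 16 h at 37C with test compound and 3 nM final 1alpha,25-dihydroxyvitamin D3.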

[15] = qHTS assay to identify small molecule agonists of the vitamin D receptor (VDR) signaling pathway - cell viability counter screen (AID 743224); note: series mostly up to about 63 µM; nearly all actives have a fitted effect of over 50% in size
Procedure, shortened: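 In parallel with the bla FRET readout, cytotoxicity toward VDR-bla cells after 16 h compound exposure was assessed by CellTiter-Glo, with luminescence recorded after a 30 min room-temperature incubation.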

[16] = qHTS assay for small molecule agonists of the antioxidant response element (ARE) signaling pathway (AID 743202; active = well fitted activation curve with a large enough effect in the signal ratio in the repeat runs, not every such curve was filed as active; the % refers to the signal ratio)
Procedure, shortened: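 Steps: seed ARE-bla HepG2 cells (2,000/well); incubate 5 h at 37 C; add compounds by pin tool; incubate 16 h at 37 C; add FRET substrate; read fluorescence after 2 h at RT.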

[17] = target: Vitamin D3 receptor (Homo sapiens) (UniProt P11473); assay: qHTS assay to identify small molecule agonists of the vitamin D receptor (VDR) signaling pathway (AID 743222; calls by dose curve)
Procedure, shortened: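 Following 4 h attachment at 37C, VDR-bla cells (2,000 per well) received DMSO-dissolved compounds or controls. After 16 h incubation, LiveBLAzer B/G FRET substrate was added and fluorescence read 2 h later at room temperature.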

[18] = target: Bile acid receptor (Homo sapiens) (UniProt Q96RI1); assay: qHTS assay to identify small molecule agonists of the farnesoid-X-receptor (FXR) signaling pathway (AID 743220; active = well fitted activation curve with a large enough effect in the signal ratio in the repeat runs, not every such curve was filed as active; the % refers to the signal ratio)
Procedure, shortened: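 FXR-UAS-bla HEK 293T cells carrying a UAS-driven beta-lactamase reporter were plated for 5 h at 37C/5% CO2, then exposed to DMSO-dissolved Tox21 10K compounds for 16 h at 37C. A LiveBLAzer B/G FRET substrate was loaded for 2 h at room temperature before fluorescence reading.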

[19] = target: Peroxisome proliferator-activated receptor delta (Homo sapiens) (UniProt Q03181); assay: qHTS assay to identify small molecule agonists of the peroxisome proliferator-activated receptor delta (PPARd) signaling pathway (AID 743212; calls by dose curve)
Procedure, shortened: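 Cells expressing a UAS-driven beta-lactamase reporter (PPARd-bla HEK293H) were given test compounds after a 5 h settle and kept at 37 C. Reporter activity was then measured as FRET fluorescence using LiveBLAzer B/G substrate.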

[20] = target: Bile acid receptor (Homo sapiens) (UniProt Q96RI1); assay: qHTS assay to identify small molecule antagonists of the farnesoid-X-receptor (FXR) signaling pathway (AID 743217; active = well fitted inhibition curve with a large enough effect in the signal ratio in the repeat runs, not every such curve was filed as active; the % refers to the signal ratio)
Procedure, shortened: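 FRET fluorescence after 2 h room-temperature LiveBLAzer loading gives the readout. Prior step: FXR-bla HEK 293T cells, seeded and incubated 5 h, received test compounds plus 50 uM final CDCA for 16 h at 37 °C.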

Measured: Potency

Sequence of Peroxisome proliferator-activated receptor delta (Homo sapiens) (Q03181 whole entry, looked up): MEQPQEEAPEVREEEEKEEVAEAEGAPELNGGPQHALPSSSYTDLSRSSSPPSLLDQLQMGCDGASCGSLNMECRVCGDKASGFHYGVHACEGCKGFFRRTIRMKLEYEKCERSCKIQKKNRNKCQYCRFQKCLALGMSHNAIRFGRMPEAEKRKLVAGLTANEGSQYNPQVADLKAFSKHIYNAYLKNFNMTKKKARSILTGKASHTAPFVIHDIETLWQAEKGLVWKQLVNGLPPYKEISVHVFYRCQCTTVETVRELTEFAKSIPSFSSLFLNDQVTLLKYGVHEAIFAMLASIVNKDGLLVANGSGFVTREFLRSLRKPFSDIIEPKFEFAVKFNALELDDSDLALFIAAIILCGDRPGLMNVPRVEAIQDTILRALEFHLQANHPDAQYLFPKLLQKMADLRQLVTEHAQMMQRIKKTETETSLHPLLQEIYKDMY
Sequence of Peroxisome proliferator-activated receptor gamma (Homo sapiens) (P37231 whole entry, looked up): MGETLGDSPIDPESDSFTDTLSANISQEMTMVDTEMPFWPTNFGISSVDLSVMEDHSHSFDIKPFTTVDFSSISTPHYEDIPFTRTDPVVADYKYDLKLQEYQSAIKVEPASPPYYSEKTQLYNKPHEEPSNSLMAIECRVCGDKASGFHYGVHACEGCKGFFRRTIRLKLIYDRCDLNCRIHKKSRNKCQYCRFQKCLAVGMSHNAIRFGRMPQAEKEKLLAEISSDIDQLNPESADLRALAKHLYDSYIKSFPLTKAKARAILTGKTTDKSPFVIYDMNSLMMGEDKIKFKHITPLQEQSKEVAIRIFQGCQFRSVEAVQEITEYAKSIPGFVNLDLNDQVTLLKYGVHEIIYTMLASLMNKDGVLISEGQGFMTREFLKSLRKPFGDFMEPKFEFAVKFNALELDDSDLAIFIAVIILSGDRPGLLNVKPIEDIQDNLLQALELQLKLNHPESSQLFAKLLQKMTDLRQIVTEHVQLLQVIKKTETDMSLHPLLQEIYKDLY
Sequence of Aryl hydrocarbon receptor (Homo sapiens) (P35869 whole entry, looked up): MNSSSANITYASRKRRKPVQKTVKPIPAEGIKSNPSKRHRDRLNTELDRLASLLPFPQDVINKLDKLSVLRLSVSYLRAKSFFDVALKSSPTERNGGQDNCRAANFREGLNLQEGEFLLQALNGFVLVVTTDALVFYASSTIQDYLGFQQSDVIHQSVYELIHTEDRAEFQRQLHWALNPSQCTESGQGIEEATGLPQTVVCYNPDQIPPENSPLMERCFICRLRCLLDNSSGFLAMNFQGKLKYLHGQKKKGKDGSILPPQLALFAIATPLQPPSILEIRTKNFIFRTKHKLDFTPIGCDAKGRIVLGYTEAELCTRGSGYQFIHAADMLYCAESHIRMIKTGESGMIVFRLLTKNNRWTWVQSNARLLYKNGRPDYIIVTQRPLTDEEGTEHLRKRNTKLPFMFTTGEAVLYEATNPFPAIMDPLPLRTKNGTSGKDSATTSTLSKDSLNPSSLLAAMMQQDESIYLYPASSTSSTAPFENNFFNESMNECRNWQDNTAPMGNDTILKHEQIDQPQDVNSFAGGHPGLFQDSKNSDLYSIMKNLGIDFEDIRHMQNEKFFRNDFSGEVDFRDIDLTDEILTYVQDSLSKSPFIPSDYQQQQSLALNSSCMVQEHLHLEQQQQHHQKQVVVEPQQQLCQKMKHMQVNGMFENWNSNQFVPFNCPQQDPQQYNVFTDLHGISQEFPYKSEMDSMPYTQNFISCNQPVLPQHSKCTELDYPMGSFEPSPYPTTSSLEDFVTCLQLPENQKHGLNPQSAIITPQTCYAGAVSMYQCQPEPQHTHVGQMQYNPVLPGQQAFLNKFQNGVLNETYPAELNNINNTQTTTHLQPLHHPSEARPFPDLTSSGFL
Sequence of Bile acid receptor (Homo sapiens) (Q96RI1 whole entry, looked up): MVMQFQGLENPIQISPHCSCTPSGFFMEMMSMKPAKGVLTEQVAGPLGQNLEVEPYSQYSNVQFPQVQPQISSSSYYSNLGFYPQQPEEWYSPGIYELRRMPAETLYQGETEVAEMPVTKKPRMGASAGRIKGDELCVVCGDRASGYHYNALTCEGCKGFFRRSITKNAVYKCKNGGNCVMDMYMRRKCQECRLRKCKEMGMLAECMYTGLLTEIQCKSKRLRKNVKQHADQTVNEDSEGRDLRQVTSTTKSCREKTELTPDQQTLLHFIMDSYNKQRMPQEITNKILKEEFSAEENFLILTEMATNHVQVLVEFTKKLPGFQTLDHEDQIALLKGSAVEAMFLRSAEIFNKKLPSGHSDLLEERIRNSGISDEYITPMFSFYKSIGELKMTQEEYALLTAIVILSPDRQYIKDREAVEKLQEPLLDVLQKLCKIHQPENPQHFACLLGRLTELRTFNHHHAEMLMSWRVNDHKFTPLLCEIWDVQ
Sequence of Vitamin D3 receptor (Homo sapiens) (P11473 whole entry, looked up): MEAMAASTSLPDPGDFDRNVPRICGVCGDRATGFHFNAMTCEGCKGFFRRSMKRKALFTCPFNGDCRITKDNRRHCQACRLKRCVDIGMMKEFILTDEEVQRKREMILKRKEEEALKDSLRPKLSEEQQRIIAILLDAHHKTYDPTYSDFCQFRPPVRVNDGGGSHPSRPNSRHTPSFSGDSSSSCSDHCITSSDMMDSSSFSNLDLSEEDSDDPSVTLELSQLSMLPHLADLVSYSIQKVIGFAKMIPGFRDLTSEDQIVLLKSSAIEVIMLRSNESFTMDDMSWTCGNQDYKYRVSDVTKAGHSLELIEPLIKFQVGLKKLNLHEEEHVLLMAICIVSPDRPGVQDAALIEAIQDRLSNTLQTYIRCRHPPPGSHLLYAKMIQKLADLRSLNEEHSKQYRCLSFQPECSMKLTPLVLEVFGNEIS

CCC1(CC)C(=O)NC(=O)NC1=O
not listed: [16] | [17] | [18] | [19] | [20]
inactive: all other assays above

NC(=O)CF
not listed: [7] | [11] | [14] | [18] | [19] | [20]
inactive: all other assays above

C=CCOCC1CO1 (configuration not stated)
not listed: [5] | [11] | [19] | [20]
inactive: all other assays above

CCOP(=O)(SC(C)CC)N1CCSC1=O (configuration not stated)
not listed: [16] | [18] | [19] | [20]
inactive: all other assays above

O=[N+]([O-])O[C@H]1CO[C@H]2[C@@H]1OC[C@H]2O[N+](=O)[O-]
not listed: [5] | [15] | [18]
inactive: all other assays above

COC1=CC(=O)O[C@@H](/C=C/c2ccc3c(c2)OCO3)C1
active: [1] 0.414 µM
not listed: [14] | [16] | [17] | [18] | [20]
inactive: all other assays above

CCOP(=S)(OCC)Oc1ccc(S(C)=O)cc1 (configuration not stated)
active: [1] 10.9 µM
not listed: [7] | [18] | [19] | [20]
inactive: all other assays above

CC(Cl)C(=O)O (configuration not stated)
inactive: [1] | [2] | [3] | [4] | [16] | [6] | [8] | [9] | [17] | [15]

CN(C1CCCCC1)C1CCCCC1
not listed: [5] | [11] | [15] | [18] | [20]
inactive: all other assays above

N#CC1(N=NC2(C#N)CCCCC2)CCCCC1
not listed: [11] | [15] | [16] | [17] | [18] | [19] | [20]
inactive: all other assays above

O=C(O)c1cc(Cl)ccc1Cl
not listed: [5]
inactive: all other assays above

COC1CC(=C(c2cccs2)c2cccs2)C[N+](C)(C)C1 (configuration not stated)
not listed: [5] | [7] | [11] | [19]
inactive: all other assays above

CC(C)CCON=O
not listed: [7] | [14] | [18] | [20]
inactive: all other assays above

COc1ccc(C(O)(c2cncnc2)C2CC2)cc1 (configuration not stated)
not listed: [5] | [7] | [11] | [14] | [15] | [19]
inactive: all other assays above

FC(F)OC(F)(F)C(F)Cl (configuration not stated)
not listed: [5] | [11] | [18] | [20]
inactive: all other assays above

O=S(=O)(Cl)Cl
not listed: [7] | [10] | [11] | [13] | [18] | [19] | [20]
inactive: all other assays above

CCCC[N+](CCCC)(CCCC)CCCC
not listed: [5] | [7] | [11] | [12] | [14] | [18] | [19] | [20]
inactive: all other assays above

Cc1nc(N(C)C)nc(OC(=O)N(C)C)c1C
not listed: [15] | [16]
inactive: all other assays above

C=CCSSCC=C
not listed: [5] | [18] | [19] | [20]
inactive: all other assays above
